The test can be described thus: enhancers of NK cell killing of ovarian tumor cells, primary screen, imaging, OVCAR3, primary NK cells, calcein-AM imaging (AID 1508625).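 Also: compound given to NK cells 16 h before adding targets at 1.5 to 1 ratio.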 The settings on record: OVCAR3 lysis by primary NK cells, at 5 µM; z-score: measured here: robust Z-score, single-point normalisation.

As to `Cc1c(C(=O)Oc2cccc3ccccc23)cccc1[N+](=O)[O-]`, the corrected activity, negative = more killing was -7.35% and the z-score is -2.77.
The like results for `O=C(O)C1C2C=CC(O2)C1C(=O)N1CCC(Cc2ccccc2)CC1` (stereo not drawn) were, in that order, -3.25% and -1.34.
Turning to `COC(=O)c1cc(Cl)c(NC(=O)c2cc3ccccc3oc2=O)cc1OC`, the corrected activity, negative = more killing was -1.77% and the z-score is -0.79.
Consider `O=C(NN=Cc1cccnc1)c1cc(C2CC2)[nH]n1`, for which the corrected activity, negative = more killing was -2.36% and the z-score was -1.03.
Taken in the same sequence, the figures for `N#Cc1cccn1Cc1ccccc1Cl` were -4.07% and -1.1.
For `O=C(CSc1nnc(-c2cccc(Br)c2)o1)c1ccc2c(c1)CCCC2`, the corrected activity, negative = more killing was -3.57% and the z-score was -1.33.
Take `O=C(NN=Cc1ccc[nH]1)C(O)c1ccccc1` (stereo not drawn): the corrected activity, negative = more killing is -2.59% and the z-score was -0.823.
Take `O=C(Cn1cnc2ccccc2c1=O)NCCC(=O)N1CCOCC1`: the corrected activity, negative = more killing was -5.47% and the z-score was -1.74.
In the case of `O=C(NCCc1ccccc1Cl)C1CC(=O)N(C2CCCCC2)C1` (stereo not drawn), the corrected activity, negative = more killing was -2.73% and the z-score is -1.04.
On to `Cc1cc(C)c2oc(-c3ccc(C)c(N=Cc4cccc([N+](=O)[O-])c4O)c3)nc2c1`, for which the corrected activity, negative = more killing was -14.1% and the z-score is -2.97.
The like results for `OCCNCCCOc1cccc(Cl)c1Cl` were, in that order, 2.34% and 0.743.
Taken in the same sequence, the figures for `Cc1ccc(C(=O)CC2(O)C(=O)N(C(C)C)c3ccccc32)c(C)c1` (stereo not drawn) were -3.79% and -1.13.
As to `Cc1cc(C)cc(-n2cnc3cc(C(=O)NC4CCCCC4C)ccc32)c1` (stereo not drawn), the corrected activity, negative = more killing was -2.86% and the z-score was -0.771.
Taken in the same sequence, the figures for `Cc1ccc(C)c(Cn2cccc2C#N)c1` were -4.01% and -1.08.
Taken in the same sequence, the figures for `O=C(Oc1ccccc1C(=S)N1CCOCC1)c1ccc([N+](=O)[O-])cc1` were 4.47% and 1.39.
Taken in the same sequence, the figures for `Cc1ccc(-c2noc(-c3ccccc3F)n2)cc1` were -2.22% and -0.911.
`Cn1c2ccccc2n2c(SCC(=O)O)nnc12`: the corrected activity, negative = more killing was -4.88% and the z-score was -2.01.
The like results for `O=C(c1cccc(F)c1)N1CCN=C1SCc1ccc(Br)cc1` were, in that order, -4.87% and -1.2.
The like results for `COc1ccccc1C1C(=C(O)c2ccccc2)C(=O)C(=O)N1CC(C)O` (stereo not drawn) were, in that order, -4.26% and -1.62.
Taken in the same sequence, the figures for `Cc1oc(-c2cccc(Br)c2)nc1CN1CCC(C(=O)NCc2ccc(Cl)cc2)CC1` were -6.33% and -1.71.
Consider `CCOC(=O)c1cnc(SCc2ccccc2Cl)nc1N`, for which the corrected activity, negative = more killing was -1.75% and the z-score was -0.473.
On to `CCOC(=O)C1=C(C)Nc2sc(C(=O)c3ccc(C)cc3)c(N)c2C1c1ccc(C(=O)OC)cc1` (stereo not drawn), for which the corrected activity, negative = more killing is -4.02% and the z-score is -1.2.
Regarding `CCc1ccc(NS(=O)(=O)c2ccc3[nH]cc(C(=O)N(C)Cc4ccccc4)c(=O)c3c2)cc1`, the corrected activity, negative = more killing is -2.32% and the z-score was -0.569.
With `S=C(c1nc2ccccc2[nH]1)N1CCOCC1`, the corrected activity, negative = more killing was -3.36% and the z-score was -1.07.
Regarding `Cc1ccc(C(=O)Oc2ccc(C(=S)N3CCOCC3)cc2)cc1`, the corrected activity, negative = more killing was -4.83% and the z-score was -1.5.
The like results for `O=C(O)CSCCC(=O)Nc1ccc(F)cc1` were, in that order, -7.17% and -1.93.
Taken in the same sequence, the figures for `CCCCNCCCOc1cccc(Br)c1` were -0.452% and -0.168.
As to `CCN1CCN(C(=O)c2oc3ccc(S(=O)(=O)N4CCCCCC4)cc3c2C)CC1`, the corrected activity, negative = more killing was -6.41% and the z-score was -1.6.
The like results for `COCCCNC(=O)c1cc(OC)c(OC)c(OC)c1` were, in that order, -10.8% and -2.27.

Values taken from PubChem BioAssay AID1508625 (Wald Lab, School of Medicine, Case Western Reserve …, 2021).
